Experimental data taken from PubChem BioAssay (Tox21).
Results filed as inconclusive are left out. A call without a number means that no potency is given here. Activity calls are given as the source filed them. Unless noted, calls come from the whole dose curve; as a rule, active = well fitted curve in the direction sought with a large enough effect in the repeat runs; inconclusive = weak or mixed curves; inactive = no such curve, though single readings can be large; an effect the other way counts as inactive or inconclusive.

Legend:
[1] = A CellTox Green Cytotoxicity Assay to monitor cytotoxicity in HepG2 cells - 8 hour (AID 1224890); note: nearly all actives have a fitted effect of over 45% in size; note: potency is the fitted concentration of half-maximal effect
How it was run: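 Real-time, homogeneous cytotoxicity readout: dead-cell DNA staining by CellTox Green in HepG2 monolayers, fluorescence measured at timed intervals up to 40 h of continuous compound exposure.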

[2] = qHTS assay to identify small molecule antagonists of the estrogen receptor alpha (ER-alpha) signaling pathway using the BG1 cell line in the presence of 0.1 nM 17-beta-estradiol - cell viability counter screen (AID 1259241); note: nearly all actives have a fitted effect of over 40% in size
How it was run: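 VM7Luc4E2 cells (endogenous ER-alpha, 4×ERE-luciferase), hormone-starved 5 days in charcoal-stripped FBS, were treated with compounds plus 0.1 nM 17beta-estradiol for 22 hr at 37C; viability read in same wells as CellTiter-Fluor live-cell protease fluorescence.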

[3] = qHTS assay to identify small molecule antagonists of the androgen receptor (AR) signaling pathway using the MDA cell line in the presence of 0.5 nM R1881 - cell viability counter screen (AID 1259242); note: nearly all actives have a fitted effect of over 45% in size
How it was run: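 Cytotoxicity toward MDA-kb2 cells is measured by CellTiter-Fluor live-cell protease fluorescence after 16 hr compound exposure at 37C in the presence of 0.5 nM R1881 stimulator.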

[4] = qHTS assay to identify small molecule HDAC inhibitors (AID 1259364); note: nearly all actives have a fitted effect of over 45% in size; note: potency is the fitted concentration of half-maximal effect
How it was run: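 Homogeneous cell-based luminescent assay of endogenous class I/II HDAC activity; HCT-116 cells, 2 h compound exposure, 30 min HDAC-Glo development at RT.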

[5] = qHTS assay to identify small molecule agonists of the sonic hedgehog signaling (Shh) pathway - cell viability counter screen (AID 1259366); note: nearly all actives have a fitted effect of over 50% in size
How it was run: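 NIH/3T3-derived 3T3 Gli1-Luc cells (stable Gli1-responsive firefly luciferase reporter) were seeded, rested 4 hr at 37 C/5% CO2, then exposed to compounds in DMSO for 24 hr; viability was read by CellTiter-Fluor fluorescence in the same wells.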

[6] = qHTS assay to identify small molecule antagonists of the sonic hedgehog signaling (Shh) pathway - cell viability counter screen (AID 1259367); note: nearly all actives have a fitted effect of over 55% in size; note: potency is the fitted concentration of half-maximal effect
How it was run: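 After a 4 hr settling period, 3T3 Gli1-Luc cells were treated with DMSO-dissolved chemicals and conditioned medium, kept 24 hr at 37C in 5% CO2, and assayed for viability by CellTiter-Fluor fluorescence following 1 hr reagent incubation.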

[7] = qHTS assay to identify small molecule agonists of the sonic hedgehog signaling (Shh) pathway (AID 1259368; calls by dose curve; note: series mostly up to about 92 µM; nearly all actives have a fitted effect of over 15% in size)
How it was run: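 Steps: seed 3T3 Gli1-Luc cells, incubate 4 hr at 37 C, pin-transfer compounds in DMSO alongside a positive control, incubate 24 hr, add luciferase detection reagent, wait 30 min at room temperature, read luminescence.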

[8] = qHTS assay to identify small molecule antagonists of the sonic hedgehog signaling (Shh) pathway (AID 1259369; calls by dose curve; note: nearly all actives have a fitted effect of over 45% in size; note: potency is the fitted concentration of half-maximal effect)
How it was run: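 Inhibition of Shh signalling is measured as reduced Gli1-response-element firefly luciferase output in an NIH/3T3-derived stable reporter clone stimulated with conditioned medium for 24hr.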

[9] = qHTS assay to identify small molecule agonists of the androgen receptor (AR) signaling pathway in the presence of an antagonist - cell viability counter screen (AID 1259379); note: nearly all actives have a fitted effect of over 25% in size; note: potency is the fitted concentration of half-maximal effect
How it was run: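 Fluorescence from CellTiter-Fluor, added after 15 hr and read 1 hr later, gave cell viability. Cells were MDA-kb2 exposed to compounds (15 concentrations) in the presence of 3.0uM nilutamide at 37C, 0% CO2.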

[10] = qHTS assay to identify small molecule agonists of the estrogen receptor beta (ER-beta) signaling pathway - cell viability counter screen (AID 1259380); note: nearly all actives have a fitted effect of over 30% in size; note: potency is the fitted concentration of half-maximal effect
How it was run: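 Same-well viability counter screen. Cells: ER-beta-UAS-bla HEK293T, plated 6 hr before compound, in 2% charcoal-stripped FBS. Compound exposure 16 hr, 37C; viability by CellTiter-Glo luminescence after 30 min at room temperature.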

[11] = qHTS assay to identify small molecule antagonists of the estrogen receptor beta (ER-beta) signaling pathway - cell viability counter screen (AID 1259382); note: series mostly up to about 92 µM; nearly all actives have a fitted effect of over 55% in size
How it was run: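 Following a 6 hr plating period, HEK293T cells carrying a UAS-driven beta-lactamase reporter under ER-beta control received compounds and 1nM E2 (final). After 16 hr at 37C and 2 hr substrate loading, CellTiter-Glo luminescence indicated viability.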

[12] = qHTS assay to identify small molecule agonists or antagonists of the thyroid stimulating hormone receptor (TSHR) signaling pathway - wild type cell line counter screen (AID 1259384; calls by dose curve)
How it was run: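 Wild-type HEK293 cells were plated 18 h at 37 C/5% CO2, pin-dosed with compound plus Ro20-1724 medium, held 30 min at room temperature, then given cAMP-d2 and anti-cAMP-cryptate; fluorescence was read after 1 h. Fifteen concentrations, triplicate.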

[13] = qHTS assay to identify small molecule HDAC inhibitors - cell viability counter screen (AID 1259365); note: series mostly up to about 92 µM; nearly all actives have a fitted effect of over 50% in size
How it was run: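 Wild-type HCT-116 cells were seeded at 1,500 per well, incubated overnight at 37 C, then exposed to compounds in DMSO for 2hr. Viability was read by CellTiter-Glo luminescence after 30min at room temperature.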

[14] = qHTS assay to identify small molecule phospholipidosis (PLD) inducers (AID 1259344; active = well fitted curve in the direction sought with a large enough effect; an effect the other way counts as inactive or inconclusive)
How it was run: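 HepG2 cells grown on collagen I take up LipidTOX Red while exposed to compound for 24 h; after fixation they are imaged at 20x and pit metrics are extracted.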

[15] = target: Estrogen receptor beta (Homo sapiens) (UniProt Q92731); assay: qHTS assay to identify small molecule agonists of the estrogen receptor beta (ER-beta) signaling pathway (AID 1259377; active = well fitted activation curve with a large enough effect in the signal ratio in the repeat runs, not every such curve was filed as active; the % refers to the signal ratio)
How it was run: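 ER-beta-UAS-bla HEK293T (GripTite) cells carrying a UAS-driven beta-lactamase reporter, in medium with 2% charcoal-stripped FBS, were exposed to compounds for 16 hr at 37C; LiveBLAzer B/G FRET substrate was then added and fluorescence read after 2 hours at room temperature.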

[16] = target: Estrogen receptor beta (Homo sapiens) (UniProt Q92731); assay: qHTS assay to identify small molecule antagonists of the estrogen receptor beta (ER-beta) signaling pathway (AID 1259378; active = well fitted inhibition curve with a large enough effect in the signal ratio in the repeat runs, not every such curve was filed as active; the % refers to the signal ratio; note: potency is the fitted concentration of half-maximal effect)
How it was run: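 ER-beta-UAS-bla HEK293T (GripTite) cells in 2% charcoal-stripped FBS medium were preincubated 6 hr at 37C, dosed with compound, then stimulated with 1 nM E2 (final) for 16 hr; beta-lactamase reporter read by B/G FRET fluorescence after 2 hr substrate loading.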

[17] = target: Androgen receptor (Homo sapiens) (UniProt P10275); assay: qHTS assay to identify small molecule antagonists of the androgen receptor (AR) signaling pathway using the MDA cell line in the presence of 0.5 nM R1881 (AID 1259243); note: nearly all actives have a fitted effect of over 50% in size
How it was run: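 Steps: seed MDA-kb2 cells, incubate 5 hr at 37C; pin-transfer compounds in DMSO; add R1881 to 0.5 nM final; incubate 16 hr; add ONE-Glo, wait 30 min at room temperature; read luminescence.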

[18] = target: Androgen receptor (Homo sapiens) (UniProt P10275); assay: qHTS assay to identify small molecule agonists of the androgen receptor (AR) signaling pathway in the presence of an antagonist (AID 1259381; calls by dose curve; note: nearly all actives have a fitted effect of over 15% in size)
How it was run: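 Cells are MDA-kb2 (human breast carcinoma, MMTV-luc, AR/GR responsive). Nilutamide is present at 3.0uM final throughout; compounds are added at 15 concentrations and incubated 16hr at 37C before ONE-Glo luminescence detection.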

[19] = target: Estrogen receptor (Homo sapiens) (UniProt P03372); assay: qHTS assay to identify small molecule agonists of the estrogen receptor alpha (ER-alpha) signaling pathway in the presence of an antagonist (AID 1259383; calls by dose curve; note: top concentration of the series differs between compounds; nearly all actives have a fitted effect of over 15% in size)
How it was run: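 Cells are hormone-deprived for 5 days (charcoal-stripped FBS, no phenol red), plated for 24hr, spiked with 10.0nM ICI-182,780, then dosed at 15 concentrations. After 22hr at 37C, ONE-Glo luminescence reports ERE-luciferase activity.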

[20] = target: Estrogen receptor (Homo sapiens) (UniProt P03372); assay: qHTS assay to identify small molecule antagonists of the estrogen receptor alpha (ER-alpha) signaling pathway using the BG1 cell line in the presence of 0.1 nM 17-beta-estradiol (AID 1259244); note: nearly all actives have a fitted effect of over 50% in size
How it was run: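 After 5 days in hormone-depleted medium (charcoal-stripped serum, no phenol red), VM7Luc4E2 cells were seeded, incubated 24 h, then co-treated with compound and 0.1 nM (final) estradiol for 22 h before luminescence detection.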

Sequence of Estrogen receptor (Homo sapiens) (P03372 whole entry, looked up): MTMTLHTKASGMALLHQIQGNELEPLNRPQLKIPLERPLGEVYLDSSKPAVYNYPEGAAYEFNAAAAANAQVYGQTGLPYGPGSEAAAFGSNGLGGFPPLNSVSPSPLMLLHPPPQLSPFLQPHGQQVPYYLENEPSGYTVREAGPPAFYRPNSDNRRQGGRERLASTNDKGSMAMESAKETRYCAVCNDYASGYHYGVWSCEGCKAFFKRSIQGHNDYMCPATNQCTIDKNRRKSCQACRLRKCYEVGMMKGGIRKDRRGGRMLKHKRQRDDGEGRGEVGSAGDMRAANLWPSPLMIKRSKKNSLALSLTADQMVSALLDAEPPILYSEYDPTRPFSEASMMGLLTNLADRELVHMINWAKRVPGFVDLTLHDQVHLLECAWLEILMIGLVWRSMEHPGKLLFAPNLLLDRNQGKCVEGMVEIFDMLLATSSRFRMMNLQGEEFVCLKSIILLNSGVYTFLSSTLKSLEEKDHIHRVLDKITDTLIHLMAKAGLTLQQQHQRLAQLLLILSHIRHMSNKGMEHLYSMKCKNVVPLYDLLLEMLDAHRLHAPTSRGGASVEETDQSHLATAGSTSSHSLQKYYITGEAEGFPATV
Sequence of Estrogen receptor beta (Homo sapiens) (Q92731 whole entry, looked up): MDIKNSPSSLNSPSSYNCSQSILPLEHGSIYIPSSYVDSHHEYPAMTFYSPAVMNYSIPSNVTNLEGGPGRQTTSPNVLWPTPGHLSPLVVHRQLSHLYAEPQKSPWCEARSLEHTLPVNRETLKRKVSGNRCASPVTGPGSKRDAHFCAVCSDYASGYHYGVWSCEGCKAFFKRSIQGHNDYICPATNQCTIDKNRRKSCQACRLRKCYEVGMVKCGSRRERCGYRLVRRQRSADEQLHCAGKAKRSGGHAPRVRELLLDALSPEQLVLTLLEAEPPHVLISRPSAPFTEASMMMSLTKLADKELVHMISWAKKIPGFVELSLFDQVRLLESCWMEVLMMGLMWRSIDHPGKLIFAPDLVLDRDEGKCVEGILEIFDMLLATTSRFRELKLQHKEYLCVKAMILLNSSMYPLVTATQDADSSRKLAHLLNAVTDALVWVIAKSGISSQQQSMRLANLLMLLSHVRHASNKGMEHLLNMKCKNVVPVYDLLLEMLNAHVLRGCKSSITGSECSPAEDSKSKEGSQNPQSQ
Sequence of Androgen receptor (Homo sapiens) (P10275 whole entry, looked up): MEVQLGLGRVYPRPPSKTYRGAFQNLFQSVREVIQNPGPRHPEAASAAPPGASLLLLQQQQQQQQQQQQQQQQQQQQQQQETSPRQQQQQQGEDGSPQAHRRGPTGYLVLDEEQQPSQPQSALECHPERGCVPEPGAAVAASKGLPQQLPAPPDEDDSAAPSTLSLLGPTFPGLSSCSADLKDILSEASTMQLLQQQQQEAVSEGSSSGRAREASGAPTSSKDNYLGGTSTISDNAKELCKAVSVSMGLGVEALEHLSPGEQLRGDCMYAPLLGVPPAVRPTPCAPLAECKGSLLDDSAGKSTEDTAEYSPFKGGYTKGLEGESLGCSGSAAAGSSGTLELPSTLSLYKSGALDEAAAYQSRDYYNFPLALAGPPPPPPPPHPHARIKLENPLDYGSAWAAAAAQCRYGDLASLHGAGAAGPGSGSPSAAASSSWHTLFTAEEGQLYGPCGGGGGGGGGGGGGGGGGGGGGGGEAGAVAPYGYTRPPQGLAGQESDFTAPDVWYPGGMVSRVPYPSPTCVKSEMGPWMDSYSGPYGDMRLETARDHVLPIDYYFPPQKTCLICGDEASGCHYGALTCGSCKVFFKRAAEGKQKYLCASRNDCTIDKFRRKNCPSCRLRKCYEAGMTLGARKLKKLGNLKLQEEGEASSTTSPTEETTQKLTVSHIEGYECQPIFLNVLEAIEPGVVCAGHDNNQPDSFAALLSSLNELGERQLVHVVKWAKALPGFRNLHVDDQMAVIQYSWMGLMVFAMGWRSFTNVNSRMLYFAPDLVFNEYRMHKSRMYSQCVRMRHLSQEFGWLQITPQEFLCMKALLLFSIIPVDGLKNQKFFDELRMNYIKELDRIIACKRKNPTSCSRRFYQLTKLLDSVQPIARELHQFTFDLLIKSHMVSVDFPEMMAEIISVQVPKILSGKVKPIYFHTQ

| SMILES | Potency [1] | Potency [2] | outcome [3] | Potency [4] | Potency [5] | Potency [6] | Potency [7] | Potency [8] | Potency [9] | Potency [10] | outcome [11] | outcome [12] | outcome [13] | outcome [14] | outcome [15] | Potency [16] | Potency [17] | Potency [18] | Potency [19] | Potency [20] |
| --- | --- | --- | --- | --- | --- | --- | --- | --- | --- | --- | --- | --- | --- | --- | --- | --- | --- | --- | --- | --- |
| CCN(CC)C(=O)N(CC)CC | inactive | inactive | inactive | inactive | inactive | inactive | inactive | inactive | inactive | inactive | inactive | – | – | – | – | – | – | – | – | – |
| C=CC1CO1 (stereo not drawn) | inactive | inactive | inactive | inactive | inactive | inactive | inactive | inactive | inactive | – | inactive | inactive | – | – | – | – | – | – | – | – |
| CC1=NN(c2cc(Cl)c(S(=O)(=O)O)cc2Cl)C(=O)C1N=Nc1ccc(S(=O)(=O)O)cc1 (stereo not drawn) | inactive | – | – | 27.3 µM (active) | – | – | inactive | inactive | – | – | inactive | inactive | inactive | – | – | – | – | – | – | – |
| CCCCNc1cc(C(=O)O)cc(S(N)(=O)=O)c1Oc1ccccc1 | – | inactive | inactive | inactive | – | inactive | inactive | inactive | inactive | – | inactive | inactive | inactive | inactive | – | – | – | – | – | – |
| CC1=C(O)C(=O)OC1C (stereo not drawn) | inactive | inactive | inactive | inactive | – | inactive | inactive | inactive | inactive | inactive | inactive | inactive | inactive | – | inactive | inactive | – | – | – | – |
| CN(C)CCOc1ccccc1Cc1ccccc1 | – | inactive | inactive | inactive | inactive | inactive | inactive | – | inactive | 26.6 µM (active) | – | inactive | inactive | – | inactive | inactive | – | – | – | – |
| CCCS(=O)c1ccc2nc(NC(=O)OC)[nH]c2c1 (stereo not drawn) | inactive | – | inactive | 5.96 µM (active) | – | inactive | inactive | inactive | inactive | inactive | inactive | inactive | inactive | – | inactive | inactive | inactive | inactive | – | – |
| Cc1ccc([N+](=O)[O-])cc1Cl | inactive | inactive | inactive | inactive | – | inactive | inactive | – | inactive | inactive | inactive | inactive | inactive | – | inactive | inactive | – | – | – | – |
| O=C(O[C@@H](C(=O)O)[C@@H](OC(=O)c1ccccc1)C(=O)O)c1ccccc1 | inactive | inactive | inactive | inactive | inactive | inactive | inactive | inactive | inactive | inactive | inactive | – | – | – | – | inactive | – | – | inactive | – |
| Cc1ccc([N+](=O)[O-])c(N)c1 | inactive | – | inactive | inactive | – | – | inactive | 18.9 µM (active) | – | inactive | inactive | inactive | inactive | – | inactive | inactive | – | – | – | – |
| Cc1ccc(C=O)s1 | 38.9 µM (active) | inactive | inactive | inactive | inactive | inactive | inactive | 48.6 µM (active) | inactive | inactive | inactive | – | – | – | inactive | inactive | – | – | – | – |
| O=C(O)C(=O)Cc1c[nH]c2ccccc12 | inactive | inactive | inactive | inactive | inactive | inactive | inactive | inactive | inactive | inactive | inactive | inactive | – | – | – | – | – | – | inactive | – |
| CC1CN(c2ccccc2)NC1=O (stereo not drawn) | inactive | inactive | inactive | 24.3 µM (active) | inactive | inactive | – | inactive | inactive | – | inactive | inactive | – | – | – | – | – | – | – | – |
| CCOc1ccccc1N | inactive | inactive | – | inactive | inactive | inactive | inactive | inactive | 54.1 µM (active) | – | – | inactive | – | – | – | – | – | – | inactive | – |
| CC/C=C\CCOC(=O)CCCCC | – | inactive | inactive | inactive | inactive | inactive | inactive | inactive | inactive | inactive | inactive | inactive | – | – | – | – | – | – | inactive | inactive |
| CC(C)=CCC[C@](C)(O)[C@@H]1CC=C(C)CC1 | – | inactive | inactive | inactive | inactive | inactive | inactive | inactive | inactive | – | inactive | inactive | inactive | – | inactive | inactive | – | – | – | – |
| O=C1Nc2ccc([N+](=O)[O-])cc2C1=O | inactive | inactive | inactive | inactive | inactive | inactive | – | inactive | – | – | inactive | inactive | – | – | inactive | inactive | – | – | – | – |
| CC(C)=CCCC(C)CCOC=O (stereo not drawn) | inactive | inactive | inactive | inactive | inactive | – | inactive | 34.4 µM (active) | inactive | inactive | inactive | inactive | inactive | – | – | – | – | – | – | – |
| OCc1c2ccccc2cc2ccccc12 | inactive | inactive | inactive | inactive | – | inactive | inactive | inactive | inactive | – | inactive | inactive | inactive | – | – | inactive | – | – | inactive | – |
| CCN(O)CC | inactive | inactive | inactive | 26.7 µM (active) | – | 21.2 µM (active) | inactive | 11.9 µM (active) | inactive | – | inactive | – | inactive | – | – | – | – | – | – | – |
| CCC(=O)c1ccc2c(c1)N(CCCN(C)C)c1ccccc1S2 | inactive | – | inactive | inactive | inactive | inactive | inactive | inactive | – | 29.8 µM (active) | – | – | inactive | – | inactive | 26.6 µM (active) | – | inactive | – | – |
